# Assay results as given in PubChem BioAssay AID360 (National Center for Advancing Translational Sciences (NCATS), 2006).
# Out of some 48,000 compounds screened, about 550 (1.1%) were called active. Not shown: some 4% with an inconclusive outcome. Many of the other results were omitted from the sample, so actives are more common in it than they were. A number with no mark means an inactive call. No stated cut-off is given here; in the data, active means potency below about 15 µM; inconclusive means mostly about 16 µM to 33 µM; inactive means weaker than that.
# Biological target: Lysosomal acid glucosylceramidase (Homo sapiens) (UniProt P04062)
# Sequence (P04062 whole entry, looked up): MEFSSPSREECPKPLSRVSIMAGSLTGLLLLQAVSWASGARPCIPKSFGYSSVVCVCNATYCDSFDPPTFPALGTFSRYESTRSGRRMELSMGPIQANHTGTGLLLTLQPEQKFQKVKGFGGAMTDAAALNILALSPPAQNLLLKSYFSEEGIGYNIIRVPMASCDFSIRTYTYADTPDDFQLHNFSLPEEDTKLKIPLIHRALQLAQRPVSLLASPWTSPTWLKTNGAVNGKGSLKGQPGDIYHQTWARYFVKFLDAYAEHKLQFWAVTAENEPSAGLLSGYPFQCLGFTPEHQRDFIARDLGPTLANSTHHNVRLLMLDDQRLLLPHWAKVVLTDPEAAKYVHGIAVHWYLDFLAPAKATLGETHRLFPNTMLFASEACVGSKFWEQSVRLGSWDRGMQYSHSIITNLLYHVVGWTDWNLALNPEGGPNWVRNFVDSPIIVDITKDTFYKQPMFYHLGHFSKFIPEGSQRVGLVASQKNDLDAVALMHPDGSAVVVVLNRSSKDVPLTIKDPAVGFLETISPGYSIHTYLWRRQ
# Experiment: Glucocerebrosidase;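 further: the screen sought inhibitors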
# Details: purified enzyme, resorufin glucoside fluorescence (screen aimed at inhibitors), 20 min
# From the text: NCGC Assay Overview: Beta-glucocerebrosidase catalyzes the hydrolysis of beta-glucocerebroside to glucose and ceramide. The inherited deficiency of beta-glucocerebrosidase results in Gaucher disease, which is characterized by a wide variety of symptoms including hepatosplenomegaly, anemia, thrombocytopenia, bony lesions and bone marrow infiltration with characteristic storage cells, known as Gaucher cells. There are also forms of the disorder affecting the central nervous system. Patients with the same genotypes can manifest with diverse clinical presentations and it is believed that improper folding and trafficking of beta-glucocerbrosidase may contribute to the phenotypes observed. Low molecular weight molecules, acting as chaperones, may potentially restore trafficking of misfolded beta-glucocerebrosidase from the endoplasmic reticulum to the lysosomes, thereby enhancing functional lysosomal beta-glucocerebrosidase activity. Using normal beta-glucocerebrosidase, an assay was developed to screen for small molecule inhibitors that could potentially act as molecular chaperones on the mutant forms [developed with NIH investigator Dr. Ellen Sidransky's laboratory]. Two pro-fluorescent substrates were chosen for two screens against a small molecule library. One beta-glucocerebrosidase assay used Resorufin beta-D-Glucopyranoside (Marker Gene Technology Inc.), generating a red fluorescent product. The second assay used Fluorescein di-beta-D-Glucopyranoside, generating a blue fluorescent product. […] The IC50 values of Conduritol B Epoxide, a known glucocerebrosidase inhibitor, were determined to be 87.5 uM and 117 uM, respectively. The use of two difference pro-fluorescent substrates in the screens helped to eliminate false positives. All compounds were screened in a titration series resulting in AC50s (e.g., IC50s or EC50s).
# NCGC Assay Protocol Summary: Both enzyme and substrate were diluted in buffer composed of 50mM citric acid/KH2PO4, 10mM sodium taurocholate and 0.01% tween-20 at pH 5.9. The final concentration of the enzyme was 0.2 nM in both assays. The compound library was titrated in 7 to 15 concentrations for the primary screens with a final concentration ranging from 0.6 nM to 50 uM. This particular assay protocol is for the "red" substrate, and it was performed in 1536-well plate format as follows: Red fluorescence substrate assay: 2 uL enzyme 23 nL compound 1 uL substrate (final concentration of 30 uM) Incubate at room temperature (RT) for 20 minutes Read the plate in Viewlux plate reader (Ex=548(7) and Em=600(10)).
# Potency means the concentration at half of the fitted maximal effect.
row,Compound,Potency
1,CC(NC(=O)c1cc(-c2ccccc2)on1)c1ccccc1 (stereo not drawn),> 76.9 µM
2,COC(=O)c1c(NC(=O)CSc2nc3c(c(=O)n(C)c(=O)n3C)n2C(C)C)sc(C)c1C,> 76.9 µM
3,CNC(=O)c1nnn(-c2ccccc2)c1C(=O)NC,> 76.9 µM
4,CCCC(=O)Nc1ccc2c(c1)nc1n2CCSC1,> 76.9 µM
5,c1ccc(CCc2nc(-c3ccncc3)no2)cc1,> 76.9 µM
6,Fc1ccc(Cn2nnnc2C(c2cccs2)N2CCCCCC2)cc1 (stereo not drawn),> 76.9 µM
7,COc1ccc(C(c2nnnn2Cc2cccs2)N2CCN(c3ccccc3)CC2)cc1OC (stereo not drawn),> 76.9 µM
8,N#CC(C(N)=O)=C1CCC2(CC1)OCCCCO2,> 76.9 µM
9,O=C(Nc1ccccc1C(F)(F)F)c1cc(-c2ccc(O)cc2)on1,13.4 µM (active)
10,O=C(Cn1c(-c2ccc(Cl)cc2)noc1=O)N1CCN(c2ccccc2F)CC1,> 76.9 µM
11,Cc1cccc(-n2c(N)cc(=O)nc2SC(C)C(=O)NC2CCCCC2)c1 (stereo not drawn),> 76.9 µM
12,CCNc1nc(N)nc(Oc2ccc(OCC)nn2)n1,> 76.9 µM
13,COC(=O)c1cc(NC(=O)CN2CCC(C(N)=O)(N3CCCCC3)CC2)cc(C(=O)OC)c1,> 76.9 µM
14,Cc1noc(C)c1COC(=O)Cn1c(C)nc2ccccc21,> 76.9 µM
15,CCN(CC)S(=O)(=O)N1CCC(C(=O)NC(C)CCc2ccccc2)CC1 (stereo not drawn),> 76.9 µM
16,CCOC(=O)c1c(C)nc(-c2ccccc2)nc1NC(=O)C(C)C,> 76.9 µM
17,CCOC(=O)CSc1nnc(NC(=O)c2cccc(S(=O)(=O)N3CCCC3)c2)s1,> 76.9 µM
18,Cc1cc(C)c2c(n1)nn1c(N3CCOCC3)cc(C)nc21,> 76.9 µM
19,COc1cccc(-c2nnc(N(C)C(=O)c3ccno3)s2)c1,> 76.9 µM
20,COc1ccc(C2C(C(=O)Nc3ccccc3OC)=C(C)Nc3nnnn32)c(OC)c1 (stereo not drawn),> 76.9 µM

row,Compound,Potency
1,O=C(NCCCNC(=O)NC1CCCCC1)NC1CCCCC1,> 76.9 µM
2,Cc1ccc2nc(S(=O)(=O)O)[nH]c2c1,> 76.9 µM
3,CCOC(=O)Cc1c(C)nc2c(C#N)c(C)nn2c1C,> 76.9 µM
4,Cc1cc(C)c2nc(N3CCCC3)c(C#N)cc2c1,> 76.9 µM
5,CN1CCC2(CC1)NC(=O)NC2=O,> 76.9 µM
6,Cc1ccc(-c2noc(CCC(N)=O)n2)cc1,> 76.9 µM
7,O=C(Cn1c(=O)sc2ccccc21)Nc1ccc2c(c1)OCCO2,> 76.9 µM
8,Cc1cc(C)nc(N2CCN(c3ncnc4c3oc3ccccc34)CC2)n1,> 76.9 µM
9,CC(=O)N1CSCC1C(=O)O (stereo not drawn),> 76.9 µM
10,CCC(=O)Nc1cccc(NC(=O)CSc2nnc(-c3ccc(NS(C)(=O)=O)cc3)n2C)c1,> 76.9 µM
11,CCc1nnc(NC(=O)C2CCCN2S(=O)(=O)c2ccccc2)s1 (stereo not drawn),> 76.9 µM
12,CC(C)CCNC(=O)CN(C(=O)Cn1nnc(-c2ccc(F)cc2)n1)C1CCCC1,> 76.9 µM
13,O=S(=O)(c1cccc(S(=O)(=O)N2CCC(n3nnc4ccccc43)CC2)c1)N1CCCCC1,10.5 µM (active)
14,O=c1[nH]nc(Cc2ccccn2)c2ccccc12,> 76.9 µM
15,CCOC(=O)N1CCN(C(=O)C2CCN(S(C)(=O)=O)CC2)CC1,> 76.9 µM
16,Cc1cccc(NC(=O)C2CCCN2S(=O)(=O)c2ccc(F)cc2)c1C (stereo not drawn),> 76.9 µM
17,COc1cccc(C2/C(=C(/O)c3ccncc3)C(=O)C(=O)N2CCCN(C)C)c1 (stereo not drawn),> 76.9 µM
18,CC(Sc1nncn1C)C(=O)Nc1ccccc1-c1ccccc1 (stereo not drawn),> 76.9 µM
19,Cc1ccc(S(=O)(=O)NCc2csc(C)n2)c(C)c1,> 76.9 µM
20,Cc1ccc(NC(=O)Cn2nc(C)c3ccccc3c2=O)c(C)c1,> 76.9 µM

row,Compound,Potency
1,O=C1NC(c2cc3c(cc2Cl)OCO3)Oc2ccccc21 (stereo not drawn),> 76.9 µM
2,CC1CCN(C(=O)Cn2cc(C(=O)c3ccco3)c3ccccc32)CC1,12.7 µM (active)
3,Cc1ccc(-c2noc(CN3CCN(Cc4ccccc4)CC3)n2)cc1,> 76.9 µM
4,Cc1cccc2cc(C#N)c(N3CCCC3)nc12,> 76.9 µM
5,COc1ccc(N2CCN(CCNC(=O)CCN3C(=O)COc4ccccc43)CC2)cc1,> 76.9 µM
6,Cc1ccc(S(=O)(=O)N2CCOCC2)cc1C(=O)NCc1ccc(F)cc1,> 76.9 µM
7,Cc1ccc(C)n1-c1ccncc1,> 76.9 µM
8,COc1ccc(CC(=O)Nc2ccc3c(c2)CCC3)cc1S(=O)(=O)N1CCOCC1,> 76.9 µM
9,O=C(O)C1CCCN1S(=O)(=O)c1ccc2c(c1)CCC2 (stereo not drawn),> 76.9 µM
10,Cn1c(=O)[nH]c(=O)c2c1nc(N1CCCCCC1)n2CC(=O)c1ccccc1,> 76.9 µM
11,CC(=O)N1CCN(c2ccc(NCc3ccc(C(C)C)cc3)cc2)CC1,7.71 µM (active)
12,CCOc1ccccc1C(=O)NCCCn1ccnc1,> 76.9 µM
13,Cc1ccc(NC(=O)NCC(c2cccnc2)N2CCOCC2)cc1 (stereo not drawn),> 76.9 µM
14,O=C1N(Cc2ccc3c(c2)OCO3)c2ccccc2C1(O)c1c[nH]c2ccccc12 (stereo not drawn),> 76.9 µM
15,COC(=O)c1ccc(C2NC(=O)NC(C)=C2C(=O)N(C)C)cc1 (stereo not drawn),> 76.9 µM
16,Cc1cc(N2CCCC2)n2nc(C)c(-c3ccccc3)c2n1,7.9 µM (active)
17,CCn1c(SCC(=O)Nc2cc(C)c(Cl)cc2OC)nnc1-c1ccco1,> 76.9 µM
18,CCOc1ccccc1C1C(C(=O)OC)=CN(C)C=C1C(=O)OC,> 76.9 µM
